# Measurements reported in the supplement of paper PMC4466140.
# B1: unnamed (peptide)
# chain: RRRRRPHRIERPLSN
# Target: AgAbp1
# Assay: SPOT peptide array binding signal intensity (averaged, normalized) (arbitrary units (background-subtracted, floor 0; scale differs between SH3 domains)); higher = stronger binding of the SH3 domain to the peptide
# Experimental: (§1)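 GST-tagged SH3 domains from S. cerevisiae (Sc), A. gossypii (Ag), C. albicans (Ca) and S. pombe (Sp) were incubated at 10 ug/ml overnight at 4 C on cellulose SPOT membranes carrying 292 synthetic 15-mer peptides mined from the S. cerevisiae proteome (cysteines replaced by serines). Binding was detected with anti-GST antibody, HRP secondary and chemiluminescence, quantified with Genespotter, and reported as normalized spot intensities averaged over biological replicates.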
row,Binder,SPOT peptide array binding signal intensity
1,B1,25

# Target: AgBbc1
# Assay: as above
# Experimental: as §1
row,Binder,SPOT peptide array binding signal intensity
1,B1,170

# Target: AgBem1-D1
# Assay: as above
# Experimental: as §1
row,Binder,SPOT peptide array binding signal intensity
1,B1,136

# Target: AgBzz1-D1
# Assay: as above
# Experimental: as §1
row,Binder,SPOT peptide array binding signal intensity
1,B1,33

# Target: AgBzz1-D2
# Assay: as above
# Experimental: as §1
row,Binder,SPOT peptide array binding signal intensity
1,B1,43

# Target: AgCyk3
# Assay: as above
# Experimental: as §1
row,Binder,SPOT peptide array binding signal intensity
1,B1,33

# Target: AgFus1
# Assay: as above
# Experimental: as §1
row,Binder,SPOT peptide array binding signal intensity
1,B1,322

# Target: AgHof1
# Assay: as above
# Experimental: as §1
row,Binder,SPOT peptide array binding signal intensity
1,B1,28.5

# Target: AgHse1
# Assay: as above
# Experimental: as §1
row,Binder,SPOT peptide array binding signal intensity
1,B1,833

# Target: AgLsb1
# Assay: as above
# Experimental: as §1
row,Binder,SPOT peptide array binding signal intensity
1,B1,4.25

# Target: AgLsb4
# Assay: as above
# Experimental: as §1
row,Binder,SPOT peptide array binding signal intensity
1,B1,160

# Target: AgMyo5
# Assay: as above
# Experimental: as §1
row,Binder,SPOT peptide array binding signal intensity
1,B1,2.25

# Target: AgNbp2
# Assay: as above
# Experimental: as §1
row,Binder,SPOT peptide array binding signal intensity
1,B1,72

# Target: AgRvs167
# Assay: as above
# Experimental: as §1
row,Binder,SPOT peptide array binding signal intensity
1,B1,3.17

# Target: AgSho1
# Assay: as above
# Experimental: as §1
row,Binder,SPOT peptide array binding signal intensity
1,B1,37.5

# Target: AgSla1-D1-D2
# Assay: as above
# Experimental: as §1
row,Binder,SPOT peptide array binding signal intensity
1,B1,354

# Target: AgSla1-D3
# Assay: as above
# Experimental: as §1
row,Binder,SPOT peptide array binding signal intensity
1,B1,1

# Target: CaAbp1-D1
# Assay: as above
# Experimental: as §1
row,Binder,SPOT peptide array binding signal intensity
1,B1,454

# Target: CaAbp1-D2
# Assay: as above
# Experimental: as §1
row,Binder,SPOT peptide array binding signal intensity
1,B1,512

# Target: CaBbc1
# Assay: as above
# Experimental: as §1
row,Binder,SPOT peptide array binding signal intensity
1,B1,300

# Target: CaBem1-D1
# Assay: as above
# Experimental: as §1
row,Binder,SPOT peptide array binding signal intensity
1,B1,53.5

# Target: CaBzz1-D1
# Assay: as above
# Experimental: as §1
row,Binder,SPOT peptide array binding signal intensity
1,B1,96

# Target: CaBzz1-D2
# Assay: as above
# Experimental: as §1
row,Binder,SPOT peptide array binding signal intensity
1,B1,34

# Target: CaCyk3
# Assay: as above
# Experimental: as §1
row,Binder,SPOT peptide array binding signal intensity
1,B1,147

# Target: CaFus1
# Assay: as above
# Experimental: as §1
row,Binder,SPOT peptide array binding signal intensity
1,B1,525

# Target: CaHof1
# Assay: as above
# Experimental: as §1
row,Binder,SPOT peptide array binding signal intensity
1,B1,≤ 0

# Target: CaHse1
# Assay: as above
# Experimental: as §1
row,Binder,SPOT peptide array binding signal intensity
1,B1,30.5

# Target: CaLsb1
# Assay: as above
# Experimental: as §1
row,Binder,SPOT peptide array binding signal intensity
1,B1,1.5

# Target: CaLsb4
# Assay: as above
# Experimental: as §1
row,Binder,SPOT peptide array binding signal intensity
1,B1,108

# Target: CaMyo5
# Assay: as above
# Experimental: as §1
row,Binder,SPOT peptide array binding signal intensity
1,B1,2

# Target: CaNbp2
# Assay: as above
# Experimental: as §1
row,Binder,SPOT peptide array binding signal intensity
1,B1,394

# Target: CaRvs167
# Assay: as above
# Experimental: as §1
row,Binder,SPOT peptide array binding signal intensity
1,B1,12

# Target: CaRvs167-3
# Assay: as above
# Experimental: as §1
row,Binder,SPOT peptide array binding signal intensity
1,B1,104

# Target: CaSho1
# Assay: as above
# Experimental: as §1
row,Binder,SPOT peptide array binding signal intensity
1,B1,674

# Target: CaSla1-D1-D2
# Assay: as above
# Experimental: as §1
row,Binder,SPOT peptide array binding signal intensity
1,B1,27

# Target: CaSla1-D3
# Assay: as above
# Experimental: as §1
row,Binder,SPOT peptide array binding signal intensity
1,B1,3.5

# Target: ScAbp1
# Assay: as above
# Experimental: as §1
row,Binder,SPOT peptide array binding signal intensity
1,B1,16

# Target: ScBbc1
# Assay: as above
# Experimental: as §1
row,Binder,SPOT peptide array binding signal intensity
1,B1,124

# Target: ScBem1-D1
# Assay: as above
# Experimental: as §1
row,Binder,SPOT peptide array binding signal intensity
1,B1,98

# Target: ScBzz1-D1
# Assay: as above
# Experimental: as §1
row,Binder,SPOT peptide array binding signal intensity
1,B1,7.5

# Target: ScBzz1-D2
# Assay: as above
# Experimental: as §1
row,Binder,SPOT peptide array binding signal intensity
1,B1,15

# Target: ScCyk3
# Assay: as above
# Experimental: as §1
row,Binder,SPOT peptide array binding signal intensity
1,B1,272

# Target: ScFus1
# Assay: as above
# Experimental: as §1
row,Binder,SPOT peptide array binding signal intensity
1,B1,396

# Target: ScHof1
# Assay: as above
# Experimental: as §1
row,Binder,SPOT peptide array binding signal intensity
1,B1,≤ 0

# Target: ScHse1
# Assay: as above
# Experimental: as §1
row,Binder,SPOT peptide array binding signal intensity
1,B1,1290

# Target: ScLsb1
# Assay: as above
# Experimental: as §1
row,Binder,SPOT peptide array binding signal intensity
1,B1,11.2

# Target: ScLsb2
# Assay: as above
# Experimental: as §1
row,Binder,SPOT peptide array binding signal intensity
1,B1,6

# Target: ScLsb3
# Assay: as above
# Experimental: as §1
row,Binder,SPOT peptide array binding signal intensity
1,B1,690

# Target: ScLsb4
# Assay: as above
# Experimental: as §1
row,Binder,SPOT peptide array binding signal intensity
1,B1,7.5

# Target: ScMyo3
# Assay: as above
# Experimental: as §1
row,Binder,SPOT peptide array binding signal intensity
1,B1,6.5

# Target: ScMyo5
# Assay: as above
# Experimental: as §1
row,Binder,SPOT peptide array binding signal intensity
1,B1,3.25

# Target: ScNbp2
# Assay: as above
# Experimental: as §1
row,Binder,SPOT peptide array binding signal intensity
1,B1,437

# Target: ScPex13
# Assay: as above
# Experimental: as §1
row,Binder,SPOT peptide array binding signal intensity
1,B1,0.5

# Target: ScRvs167
# Assay: as above
# Experimental: as §1
row,Binder,SPOT peptide array binding signal intensity
1,B1,29

# Target: ScSho1
# Assay: as above
# Experimental: as §1
row,Binder,SPOT peptide array binding signal intensity
1,B1,430

# Target: ScSla1-D1-D2
# Assay: as above
# Experimental: as §1
row,Binder,SPOT peptide array binding signal intensity
1,B1,303

# Target: ScSla1-D3
# Assay: as above
# Experimental: as §1
row,Binder,SPOT peptide array binding signal intensity
1,B1,11

# Target: SpAbp1-D1
# Assay: as above
# Experimental: as §1
row,Binder,SPOT peptide array binding signal intensity
1,B1,143

# Target: SpBbc1
# Assay: as above
# Experimental: as §1
row,Binder,SPOT peptide array binding signal intensity
1,B1,7.25

# Target: SpBzz1-D1
# Assay: as above
# Experimental: as §1
row,Binder,SPOT peptide array binding signal intensity
1,B1,91

# Target: SpBzz1-D2
# Assay: as above
# Experimental: as §1
row,Binder,SPOT peptide array binding signal intensity
1,B1,1.25

# Target: SpCyk3
# Assay: as above
# Experimental: as §1
row,Binder,SPOT peptide array binding signal intensity
1,B1,7

# Target: SpHof1
# Assay: as above
# Experimental: as §1
row,Binder,SPOT peptide array binding signal intensity
1,B1,217

# Target: SpHof1-2
# Assay: as above
# Experimental: as §1
row,Binder,SPOT peptide array binding signal intensity
1,B1,13

# Target: SpHof1-3
# Assay: as above
# Experimental: as §1
row,Binder,SPOT peptide array binding signal intensity
1,B1,456

# Target: SpHse1
# Assay: as above
# Experimental: as §1
row,Binder,SPOT peptide array binding signal intensity
1,B1,421

# Target: SpLsb1
# Assay: as above
# Experimental: as §1
row,Binder,SPOT peptide array binding signal intensity
1,B1,≤ 0

# Target: SpLsb4
# Assay: as above
# Experimental: as §1
row,Binder,SPOT peptide array binding signal intensity
1,B1,336

# Target: SpMyo1
# Assay: as above
# Experimental: as §1
row,Binder,SPOT peptide array binding signal intensity
1,B1,3

# Target: SpNbp2
# Assay: as above
# Experimental: as §1
row,Binder,SPOT peptide array binding signal intensity
1,B1,418

# Target: SpPex13
# Assay: as above
# Experimental: as §1
row,Binder,SPOT peptide array binding signal intensity
1,B1,10

# Target: SpRvs167
# Assay: as above
# Experimental: as §1
row,Binder,SPOT peptide array binding signal intensity
1,B1,3.83

# Target: SpSla1-D1-D2
# Assay: as above
# Experimental: as §1
row,Binder,SPOT peptide array binding signal intensity
1,B1,5

# Target: SpSla1-D3
# Assay: as above
# Experimental: as §1
row,Binder,SPOT peptide array binding signal intensity
1,B1,5
